Results as given in the supplement of paper PMC6555819.

Legend:
Assay in all cases: PBM binding z-score (relative to random genomic background probes); higher = stronger binding; sequences stand for … in GC…GCGATTGACAGCGTAGAATGAAGG
[1] = test system: FXR:RXRa (NR concentration 270 nM, RXRa partner concentration 90 nM)
Procedure, shortened: (§1)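 Each nuclear receptor dimer, without ligand, was incubated for 1 h on custom Agilent 4×180K protein-binding microarrays. Binding was detected with antibodies against each partner (one per run), and scanned fluorescence was regression-normalized. The binding z-scores are referenced to random human genomic background probes.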

[2] = test system: LXRa:RXRa (NR concentration 270 nM, RXRa partner concentration 90 nM)
Procedure, shortened: as §1

[3] = test system: LXRa homodimer (NR concentration 270 nM)
Procedure, shortened: as §1

[4] = test system: LXRb:RXRa (NR concentration 270 nM, RXRa partner concentration 90 nM)
Procedure, shortened: as §1

[5] = test system: LXRb homodimer (NR concentration 270 nM)
Procedure, shortened: as §1

[6] = test system: PPARa:RXRa (NR concentration 270 nM, RXRa partner concentration 90 nM)
Procedure, shortened: as §1

[7] = test system: PPARg:RXRa (NR concentration 180 nM, RXRa partner concentration 90 nM)
Procedure, shortened: as §1

[8] = test system: PPARg:RXRa 270nM:90nM, anti-RXR (NR concentration 270 nM, RXRa partner concentration 90 nM)
Procedure, shortened: as §1

[9] = test system: PPARg:RXRa 30nM:10nM, anti-RXR (NR concentration 30 nM, RXRa partner concentration 10 nM)
Procedure, shortened: as §1

[10] = test system: PPARg:RXRa 90nM:30nM, anti-RXR (NR concentration 90 nM, RXRa partner concentration 30 nM)
Procedure, shortened: as §1

[11] = test system: PPARg:RXRa DBDmut IVT, anti-RXR (DBD mutation: RXRa K156A/R161A, NR concentration 270 nM, RXRa partner concentration 90 nM)
Procedure, shortened: as §1

[12] = test system: PPARg:RXRa IVT, anti-PPARg (NR concentration 270 nM, RXRa partner concentration 90 nM)
Procedure, shortened: as §1

[13] = test system: PPARg DBDmut:RXRa IVT, anti-PPARg (DBD mutation: PPARg1 K132A/R137A, NR concentration 270 nM, RXRa partner concentration 90 nM)
Procedure, shortened: as §1

[14] = test system: PPARg DBDmut IVT, anti-PPARg (DBD mutation: PPARg1 K132A/R137A, NR concentration 270 nM)
Procedure, shortened: as §1

[15] = test system: PPARg homodimer (NR concentration 180 nM)
Procedure, shortened: as §1

[16] = test system: PXR:RXRa (NR concentration 270 nM, RXRa partner concentration 90 nM)
Procedure, shortened: as §1

[17] = test system: PXR homodimer (NR concentration 270 nM)
Procedure, shortened: as §1

[18] = test system: RARa:RXR (NR concentration 270 nM, RXRa partner concentration 90 nM)
Procedure, shortened: as §1

[19] = test system: RARa homodimer (NR concentration 270 nM)
Procedure, shortened: as §1

[20] = test system: RARb:RXRa (NR concentration 270 nM, RXRa partner concentration 90 nM)
Procedure, shortened: as §1

| Sequence | PBM binding z-score [1] | PBM binding z-score [2] | PBM binding z-score [3] | PBM binding z-score [4] | PBM binding z-score [5] | PBM binding z-score [6] | PBM binding z-score [7] | PBM binding z-score [8] | PBM binding z-score [9] | PBM binding z-score [10] | PBM binding z-score [11] | PBM binding z-score [12] | PBM binding z-score [13] | PBM binding z-score [14] | PBM binding z-score [15] | PBM binding z-score [16] | PBM binding z-score [17] | PBM binding z-score [18] | PBM binding z-score [19] | PBM binding z-score [20] |
| --- | --- | --- | --- | --- | --- | --- | --- | --- | --- | --- | --- | --- | --- | --- | --- | --- | --- | --- | --- | --- |
| TCTAGCCGGCCAGAGGGTCACTCAAGAGGTACGG | 1.12 | 0.885 | -0.666 | 1.07 | -1.11 | 2.03 | 0.575 | 1.57 | 1.39 | 1.44 | 0.224 | -0.0177 | -0.893 | -1.23 | 0.24 | 1.48 | -0.354 | 2.24 | -0.43 | 2.08 |
| CCAGACAGGCGAGAAGGTAACTCAGCCTCGATTA | -0.951 | -0.595 | -0.499 | -0.97 | -1.31 | -0.764 | -0.0182 | -0.949 | -0.723 | -0.947 | -0.678 | -0.816 | -0.981 | -2.1 | -0.649 | -1.02 | -0.455 | -0.88 | -0.498 | -0.619 |
| CAAACTAGGTCACGAAAGGTCACAGTCGAATGAC | 6.73 | 7.6 | 5.88 | 6.82 | 1.64 | 6.62 | 10.1 | 8.34 | 6.6 | 8.57 | 8.61 | 9.14 | 2.02 | 1.37 | 4.6 | 6.61 | 1.31 | 7.03 | 2.46 | 5.7 |
| GCTACTAGGTCAACTGATGGTCAGCTAAAGCTCG | 4.07 | 3.11 | 0.488 | 2.22 | 0.314 | 4.47 | 7.27 | 6.19 | 3.31 | 5.71 | 8 | 8.03 | 2.65 | 2.15 | 2.57 | 1.75 | -0.307 | 3.07 | 0.12 | 4.25 |
| CAAACTGGGTCAAAGGTCAAAGTCGAGCCAACCA | 7.83 | 7.07 | 4.88 | 6.89 | 2.4 | 7.41 | 14.1 | 11.2 | 13.5 | 13 | 8.32 | 8.37 | 2.08 | 2.33 | 4.84 | 6.91 | 2 | 8.83 | 2.4 | 5.44 |
| ATAGGTAGGTTAAGGGTCATTCAGGTTGGTTCGC | 5.35 | 5.02 | 3.31 | 4.83 | 2.47 | 5.86 | 9.73 | 8.69 | 8.35 | 9.51 | 3.71 | 5.35 | 3.33 | 1.88 | 4.75 | 5.63 | 3.61 | 6.1 | 3.3 | 3.83 |
| GCAACTGGGGCAAAGCAGGTTACCATAAGGTTGG | 0.393 | 0.00585 | -0.385 | 0.511 | -0.769 | 2.06 | 2.61 | 2.77 | 0.156 | 1.77 | 5.89 | 5.52 | 0.219 | -0.357 | -0.0265 | 0.339 | -0.607 | 0.838 | -0.392 | 0.995 |
| GTTCCAAGGTGAATAGGTCGTTGATGAGTAGGCG | 1.29 | 0.977 | -0.00758 | 0.642 | 0.0158 | 2.24 | 1.16 | 1.94 | 0.65 | 1.07 | 2.09 | 2.89 | -0.109 | 0.149 | 1.58 | 1.02 | 0.352 | 2.05 | 0.818 | 2.22 |
| CGAACTAGGTCAAAGACAGTGAATCTCCGCACGC | 3.64 | 2.39 | 0.268 | 1.66 | 0.166 | 4.8 | 7.47 | 6.52 | 4.4 | 6.21 | 8.07 | 8.21 | 4.15 | 2.23 | 1.24 | 1.06 | 0.0351 | 1.82 | 0.463 | 3.74 |
| CAAACTAGGTCAAAAGTCAAAGTCGAGCCAACCA | 4.73 | 3.95 | 0.814 | 2.97 | 0.644 | 6.39 | 11.9 | 9.92 | 9.77 | 11 | 8.48 | 8.18 | 0.975 | 1.19 | 1.78 | 2.68 | -0.0368 | 4.56 | 0.778 | 3.78 |
| CCGACTGGGGCAAACGTTACCATACTCAGTACGA | -0.264 | -0.168 | -0.00869 | -0.27 | -0.682 | 1.61 | 3.62 | 4.48 | 2.27 | 4.25 | 5.15 | 3.9 | -0.175 | -0.646 | 0.256 | -0.42 | -0.33 | -0.168 | -0.437 | 0.494 |
| TCTTGTAGATCAATAGAGGTTAAGGAAGTGCGCT | 1.25 | 2.42 | 0.324 | 1.5 | -0.201 | 2.08 | 0.136 | 1.99 | 3.04 | 2.63 | 1.91 | 0.959 | 0.906 | 0.773 | 0.732 | 2.58 | 0.412 | 1.96 | 0.894 | 1.04 |
| ATCTCTAGGTAAGACTCAGTTCGGTGAAGAACGC | 0.336 | 0.318 | 0.624 | 0.144 | 0.85 | -0.0565 | -0.0259 | 0.127 | -0.00912 | 0.104 | 2.26 | 1.24 | 0.576 | 0.0505 | 0.778 | 0.179 | 0.754 | 0.0942 | 0.985 | 0.104 |
